Screening results deposited in PubChem by National Center for Advancing Translational Sciences (NCATS).
Pf Dd2 inh – qHTS Primary assay for Inhibitors of Plasmodium falciparum Dd2 growth in vitro | AID 1347417, 2020 | P. falciparum Dd2 growth, SYBR Green, 72 h | 120,000 tested, 4.3% active | Potency, µM (top dose mostly 28.9 µM), for inactives: top-dose activity, negative = inhibition, hits mostly inhibitors; active = well fitted inhibition curve with a large enough effect;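 also: plate controls were DMSO vehicle for no effect and reference drug for full effect; nearly all actives have a fitted effect of over 65% in size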
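Infected erythrocytes (Dd2, 0.3% parasitemia, 2.5% hematocrit final) are added to compound in RPMI-1640/Albumax II medium, grown 72 h at 37C in low oxygen, then lysed with saponin/Triton-X containing SYBR Green and read by fluorescence.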
* marks the source's active call; other numbers are inactive results; i = inactive; [ ] = dose if it differs, or a comment. The sample as a whole holds a higher share of hits than the screen did. Potency is read from the fitted curve at half-maximal effect.

SMILES	Pf Dd2 inh
COc1ccc(OC)c(CNCc2c(C(=O)O)n(Cc3ccccc3)c3cc(OC)ccc23)c1	i
COc1ccccc1N1CCCc2ncc(C(=O)N3CC[S+](=O)([O-])CC3)cc21	58%[44.1 µM]
COCC(=O)N1CC[C@@H]2[C@H]1C(=O)N(c1ccc(OC)cc1)C(=O)N2Cc1ccccc1	-5%[44.1 µM]
CCCN1CCCC2(Cc3ccccc3CN(C(=O)C3CCN(C)CC3)C2)C1 (centres undefined)	-18%
CC1(C)C(=O)N(CC2CCOCC2)[C@H]2CN(Cc3cccs3)C[C@@H]2[S+]1(=O)[O-]	39%[44.1 µM]
COc1cccc(Cn2c(=O)n(CC3CCC(C(=O)N4CCCCC4)CC3)c(=O)c3sccc32)c1 (centres undefined)	10µM*
COc1ccc(C(=O)N2CCN3C(=O)N(CC(N)=O)C(=O)[C@@H]3C2)cc1	1%[44.1 µM]
CC(=O)c1ccc(NC(=O)N[C@H]2CO[C@H]3[C@@H]2OC[C@@H]3n2nnnc2-c2ccc(N(C)C)cc2)cc1	i
CCOC(=O)N1CCc2c(sc(NCc3cccs3)c2C(=O)Nc2ccc(OC)cc2OC)C1	-6%
CCN1C(=O)C2(CCN(S(=O)(=O)c3ccc(Cl)cc3C)CC2)c2ccccc21	1µM*
CCCCNC(=O)c1nn(-c2ccc(CC)cc2)nc1CO	-8%
O=C(CN1C(=O)NC(c2ccc(Cl)cc2)C2=C1COC2=O)NC1CCCC1 (centres undefined)	i
CCc1nc2ccccc2n1CCCCOc1cccc(C)c1	-27%
CC1=NS(=O)(=O)N(C)C=C1C(=O)OCc1nc(-c2ccccc2)no1	28%
O=C(CCc1nnn2c1CN(Cc1ccc(O)c(F)c1)CC2)NCc1ccccc1	-24%
N#Cc1ccc(C(=O)Nc2ccc3c(c2)N(C2CCCC2)C(=O)c2ccccc2S3)cc1	11µM*
CCC[C@H]1CN(S(=O)(=O)c2cnn(CCC)c2)C[C@@H]1N	11µM*
CCOc1ccc(Nc2nc(-c3cccc(Cl)c3)c3c(n2)-c2ccccc2OC3)cc1	10µM*
O=C(Nc1ccccc1)N1CCC(c2nn(-c3ccccc3)c(=O)[nH]2)CC1	-20%
COCCN1C(=O)c2ccccc2C(C(=O)Nc2nncs2)C12CCCC2 (centres undefined)	-10%
Cc1nc([C@H]2CCN(Cc3cccc(C#N)c3)C[C@H]2NC(=O)C2CC2)n[nH]1	-25%
COc1ccc(Br)cc1CNC(=O)c1ccc(-n2c(C)cc3c2CCC(C)C3)cc1 (centres undefined)	13µM*
CCOc1ccccc1NC(=O)N1c2ccccc2Sc2ccccc21	13µM*
Cc1cc(C)cc(NC(=O)Cn2c(N3CCCCC3)nc(C)c(C)c2=O)c1	i
O=C1NC2(CCCN(C(=O)C3CCCC3)C2)Oc2ccccc21 (centres undefined)	2%[44.1 µM]
SMILES	Pf Dd2 inh
CCCCN(C)C(=O)c1cn2ccnc(-c3ccccc3)c2n1	i
O=C1CC(c2ccccc2)N(C(=O)C2CC2)CCCN(C(=O)NCc2ccccc2)CCN1 (centres undefined)	-22%
CCOc1ccc(CNS(=O)(=O)c2ccc(-c3coc(C)n3)cc2)cc1	4%
COc1ccc(C2(c3nc(C4CC(=O)N(C5CCCCC5)C4)no3)CC2)cc1 (centres undefined)	11µM*
O=C(NC[C@H]1O[C@H](Cc2cc(-c3ccc(F)cc3)on2)CC[C@@H]1O)C1CCC1	i
CCOC(=O)c1c(C)[nH]c(C)c1S(=O)(=O)N1CCCC(C(=O)NCc2ccc(C)cc2)C1 (centres undefined)	i
CN1C(=O)C2(CCN(CC3CCCCC3)C2)c2ccccc21 (centres undefined)	-28%[44.1 µM]
COc1cccc(CN2CCC3(CNc4ccccc4[S+](=O)([O-])N3)C2)c1 (centres undefined)	i
CC(C)(C)OC(=O)N1CCC(c2c(C(=O)N3CCN(C(=O)c4ccco4)CC3)cnn2-c2ccc(Cl)cc2)CC1	104%[5.79 µM]
COc1ccc(CNC(=O)c2c(O)nc3c(C)cccn3c2=O)cc1	-13%
CCc1ccccc1NC(=O)CSc1nc2n[nH]c(C)c2c(=N)n1-c1cccc(C)c1	-10%
COc1ccc(OCc2nc3c(n2Cc2ccccc2)C(=O)N(CC2CC2)CCN3)cc1OC	-12%
CC(=O)N(C)C(C)c1cccs1 (centres undefined)	-1%[44.1 µM]
Cc1ccccc1CN1C(=O)c2ccccc2S(=O)c2ccc(C(=O)N3CCOCC3)cc21 (centres undefined)	i
CN(Cc1cccnc1)c1nc2c(c(=O)[nH]1)CCN(Cc1cccc(F)c1)CC2	-5%[5.79 µM]
Cc1nc(-c2ccc(S(=O)(=O)Nc3ccc(OC(F)(F)F)cc3)cc2)co1	30%
COCc1nc(C2CC(Nc3ccnc4cc(Cl)ccc34)C2)cc(=O)[nH]1 (centres undefined)	2.5µM*
Cc1ccc(CCNc2ncnc3onc(-c4ccc(Cl)cc4)c23)cc1	i
Cc1ccsc1CN(C(=O)c1oc2ccc(F)cc2c1C)C1CCS(=O)(=O)C1 (centres undefined)	5%
Cc1ccc(-n2nc(C)c([C@H]3C=C[C@@H](OC(=O)Nc4cccc(F)c4)C3)c2C)cc1Cl	11µM*
COc1cccc(Nc2ccc3c(n2)C(C)(C(=O)NCc2ccco2)CN(C)C3)c1 (centres undefined)	-16%[44.1 µM]
Cn1cc(C(=O)N2CC[C@@](C)(O)[C@@H](O)C2)c2ccccc21	-3%
Cc1ccc(OCC(=O)N2CC[C@@](O)(C3CCOCC3)[C@H](C)C2)cc1	-17%
Cc1ccccc1CN1C(=O)c2ccccc2Sc2ccc(C(=O)O)cc21	13%
CC(C)NC(=O)c1cc(C(C)(C)C)c2cccn2n1	-7%[44.1 µM]
SMILES	Pf Dd2 inh
CCOc1ccc(S(=O)(=O)c2c(C(=O)c3ccc(CC)cc3)cnc3ccc(C)cc23)cc1	i
COc1ccccc1N1CCN(CC[C@@H]2CC[C@H](O)[C@@H](C(=O)Nc3ccccc3)O2)CC1	i
Cc1ncsc1C(=O)N1CCCC(c2ccc(C(=O)O)cc2)C1 (centres undefined)	10%
Cc1cccc(-n2nc(C3CC3)nc2-c2ccc(-c3nnn(C)n3)cc2)n1	-3%
COc1cccc(NC(=O)CSc2nc3c([nH]c4ccccc43)c(=O)n2-c2cc(C)cc(C)c2)c1	8.9µM*
CCN1CCN(C(c2ccc(OC)cc2)c2c(O)cc(C)n(CCOC)c2=O)CC1 (centres undefined)	i
CCCNC(=O)CN1C(=O)COc2ccc(S(=O)(=O)N3CCC(C)CC3)cc21	-21%
CCOc1cc(-c2nc(C3CC(=O)N(c4ccc(F)c(Cl)c4)C3)no2)cc(OCC)c1OCC (centres undefined)	-23%
Cc1cccc(-n2ncc(C(=O)N3CCN(Cc4ccccc4)CC3)c2C2CCN(C(=O)OC(C)(C)C)CC2)c1	7.9µM*
COc1cc(C(=O)Nc2sc3c(c2C(N)=O)CCC(C)C3)cc(OC)c1OC (centres undefined)	7%
CC(c1cccs1)N(C)C(=O)c1ccc(Cl)cn1 (centres undefined)	-33%[44.1 µM]
CCC1CCCCN1CCCNC(=O)c1ccc2c(c1)N(Cc1cccc(C)c1)C(=O)c1ccccc1S2(=O)=O (centres undefined)	4µM*
O=C(Nc1ccc(F)c(Cl)c1)N1CCC2(CC1)Oc1ccccc1C(=O)N2Cc1ccccc1F	3%
COc1ccc(CN2C[C@H]3CN(Cc4nccs4)CCN3C2=O)cc1	21%[44.1 µM]
CNc1ccc(-c2nc(-c3ccccn3)no2)cc1[N+](=O)[O-]	-25%
Cc1ccc(Cn2c(=O)n(CC3CCC(C(=O)N4CCC(C)CC4)CC3)c(=O)c3sccc32)cc1 (centres undefined)	-24%
CCc1nncn1C1CCN(S(=O)(=O)c2cc(F)ccc2OC)C1 (centres undefined)	7%
COc1ccc(-c2nc3c(c(SCC(=O)Nc4ccccc4F)n2)Cc2cc(C)ccc2O3)cc1	19%
CC(C)NC(=O)[C@@H](C)C1CC[C@@]2(C)CC[C@H](NC(=O)c3cccc(F)c3)[C@@H](C)[C@@H]2[C@H]1O (some centres undefined)	-15%[44.1 µM]
